{"source": "PubChem BioAssay", "data": [{"target": "Epidermal growth factor receptor (Homo sapiens) (UniProt P00533)", "sequence (P00533 whole entry, looked up)": "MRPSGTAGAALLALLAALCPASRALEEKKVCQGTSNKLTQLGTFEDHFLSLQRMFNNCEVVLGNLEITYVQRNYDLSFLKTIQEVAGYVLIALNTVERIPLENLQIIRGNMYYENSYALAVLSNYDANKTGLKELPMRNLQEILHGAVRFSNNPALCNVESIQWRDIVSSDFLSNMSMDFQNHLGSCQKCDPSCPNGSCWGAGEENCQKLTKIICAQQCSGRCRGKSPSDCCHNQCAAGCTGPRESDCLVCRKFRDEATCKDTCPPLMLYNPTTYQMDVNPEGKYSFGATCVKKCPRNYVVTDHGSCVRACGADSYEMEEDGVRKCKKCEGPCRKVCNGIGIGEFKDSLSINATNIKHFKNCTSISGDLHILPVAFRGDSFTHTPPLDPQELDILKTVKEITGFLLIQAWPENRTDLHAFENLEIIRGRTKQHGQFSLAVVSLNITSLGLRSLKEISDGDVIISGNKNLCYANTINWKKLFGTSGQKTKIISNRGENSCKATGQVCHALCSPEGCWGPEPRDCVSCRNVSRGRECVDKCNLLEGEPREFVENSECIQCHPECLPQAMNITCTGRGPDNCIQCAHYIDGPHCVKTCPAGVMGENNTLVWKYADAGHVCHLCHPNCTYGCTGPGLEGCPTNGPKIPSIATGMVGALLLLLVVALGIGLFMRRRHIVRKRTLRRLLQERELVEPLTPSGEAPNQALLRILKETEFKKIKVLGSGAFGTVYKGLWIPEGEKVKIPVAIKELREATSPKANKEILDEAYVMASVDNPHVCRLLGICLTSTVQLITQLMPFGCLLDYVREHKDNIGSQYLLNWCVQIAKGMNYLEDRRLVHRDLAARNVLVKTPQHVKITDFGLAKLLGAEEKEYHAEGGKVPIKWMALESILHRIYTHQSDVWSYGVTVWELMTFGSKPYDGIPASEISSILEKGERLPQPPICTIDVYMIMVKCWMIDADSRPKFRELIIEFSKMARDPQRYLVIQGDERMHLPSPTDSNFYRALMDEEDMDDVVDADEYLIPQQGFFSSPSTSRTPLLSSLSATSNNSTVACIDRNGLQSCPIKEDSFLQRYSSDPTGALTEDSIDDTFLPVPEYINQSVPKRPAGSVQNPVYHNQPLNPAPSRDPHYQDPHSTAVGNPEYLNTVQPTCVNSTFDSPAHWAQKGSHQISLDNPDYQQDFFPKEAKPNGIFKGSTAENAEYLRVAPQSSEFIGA", "assay": "EGFR binders on small-molecule microarrays, primary screen, biochemical, small-molecule microarray, 635 nm fluorescence (AID 1104);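 further: score merges 667 nm emission intensity with spot signal to noise over triplicate slides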", "details": "EGFR binding, higher = more signal", "values": [{"molecule": "COc1ccc(O[C@H]2C=C[C@@H](c3ccccc3)O[C@@H]2CON=CC[C@@H]2C=C[C@H](OC(C)=O)[C@@H](COC(C)=O)O2)cc1", "composite z-score": 0.238}, {"molecule": "CO[C@H]1COC(=O)CC=C[C@@H](C)[C@H](NS(=O)(=O)c2ccc(C)cc2)COC(=O)CCC[C@@H]1C", "composite z-score": 0.484}, {"molecule": "CON=CC[C@@H]1C=C[C@H](OC(C)=O)[C@@H](COC(C)=O)O1", "composite z-score": 0.393}, {"molecule": "C=COC[C@@H]1CN2[C@@H](CC[C@@H](C)[C@@H]2c2ccc(Br)cc2)C(=O)O1", "composite z-score": -0.46}, {"molecule": "O=C1[C@H]2[C@H]3[C@H](O)[C@H](O)CC(=NOCc4ccccc4)[C@@H]3CC[C@H]2C(=O)N1Cc1ccc2c(c1)OCO2", "composite z-score": 0.317}, {"molecule": "COC(=O)NCC=Cc1nc(CCCO)co1", "composite z-score": 0.581}, {"molecule": "CO[C@H]1COC(=O)CC=C[C@H](C)[C@@H](OC)COC(=O)[C@@H](C)COC(=O)CC=C[C@@H]1C", "composite z-score": 1.32}, {"molecule": "COC(=O)[C@@H]1CC[C@H](C)[C@@H](c2ccc(C)cc2)N1C(=O)c1ccc(C=NOC[C@@H](C)[C@H](OCc2ccccc2)C(C)C)cc1", "composite z-score": 0.814}, {"molecule": "COC(=O)CC=C[C@@H](C)[C@@H](C=NO[C@@H]1O[C@H](COC(C)=O)[C@@H](OC(C)=O)[C@H](OC(C)=O)[C@H]1OC(C)=O)NS(=O)(=O)c1ccc(C)cc1", "composite z-score": 0.504}, {"molecule": "CCOC(=O)[C@H](CC(C)C)NC(=O)CCC1CC(OC(=O)NCc2cccc3ccccc23)CC2(CCCC(COC(=O)NCCOc3ccccc3)O2)O1", "note": "(stereo partly specified)", "composite z-score": 0.557}, {"molecule": "COc1cccc([C@H]2Oc3ccc(OC)cc3C(=NO[C@@H](C)c3cn([C@H](CO)Cc4ccccc4)nn3)[C@@H]2O)c1", "composite z-score": -0.0558}, {"molecule": "COC(=O)CC=C[C@@H](C)[C@@H](C=NOC[C@H]1O[C@H](c2ccccc2)C=C[C@@H]1Oc1ccc(OC)cc1)NS(=O)(=O)c1ccc(C)cc1", "composite z-score": -0.873}, {"molecule": "C=CC1=C[C@H](O)[C@@H]2O[C@@H]2C12OCCCO2", "composite z-score": -0.547}, {"molecule": "COC(=O)CC=C[C@@H](C)[C@H](OCc1cccc(-c2ccccc2)c1)C1CCCCC1", "composite z-score": 0.371}, {"molecule": "CC(C)CON=C1C[C@@H](O)[C@@H](O)[C@@H]2[C@@H]3C(=O)N(Cc4ccc5c(c4)OCO5)C(=O)[C@@H]3CC[C@H]12", "composite z-score": 0.216}, {"molecule": "COc1ccc(O[C@H]2C=C[C@@H](c3ccccc3)O[C@@H]2CON=C(C)C)cc1", "composite z-score": -0.0601}, {"molecule": "COC(=O)CC=C[C@@H](C)[C@@H](C=NOC(C)CN1CCCc2nc(C)c(C)cc21)OC", "note": "(stereo partly specified)", "composite z-score": 0.538}, {"molecule": "CC(C)(C)N1C(=O)[C@H]2[C@H]3[C@H](O)[C@H](O)CC(=NO[C@@H]4O[C@H](CO)[C@@H](O)[C@H](O)[C@H]4O)[C@H]3CC[C@H]2C1=O", "composite z-score": 0.408}, {"molecule": "C#CCCCON=C1C[C@@H](O)[C@@H](O)[C@@H]2[C@@H]3C(=O)N(C(C)(C)C)C(=O)[C@@H]3CC[C@H]12", "composite z-score": -0.0084}, {"molecule": "CCOC(=O)NN=C1C[C@@H](O)[C@@H](O)[C@@H]2[C@@H]3C(=O)N([C@@H](C)c4ccccc4)C(=O)[C@@H]3CC[C@H]12", "composite z-score": 0.308}, {"molecule": "COC(=O)[C@@H]1CC[C@H](C)[C@@H](c2ccc(C)cc2)N1C(=O)c1ccc(C=NO[C@H](C)c2cn([C@H](CO)Cc3ccccc3)nn2)cc1", "composite z-score": 0.551}, {"molecule": "CCOC(=O)CCN1C(=O)[C@H]2[C@H]3[C@H](O)[C@H](O)CC(=NNC(=O)OCc4ccccc4)[C@@H]3CC[C@H]2C1=O", "composite z-score": 0.188}, {"molecule": "CC(C)=CCCC(C)=CCON=C1C[C@@H](O)[C@@H](O)[C@@H]2[C@@H]3C(=O)N(c4ccc(F)cc4F)C(=O)[C@@H]3CC[C@@H]12", "composite z-score": 0.628}, {"molecule": "CCc1cc2c(nc1CC)CCN(CCC(C)=NO[C@H](C)c1cn([C@H](CO)Cc3ccccc3)nn1)C2", "composite z-score": 0.1}, {"molecule": "COC(=O)[C@H](C)NC(=O)CCC1CC(OC(=O)NCCc2ccc(F)cc2)CC2(CCCC(COC(=O)NCCC(C)C)O2)O1", "note": "(stereo partly specified)", "composite z-score": 0.0797}, {"molecule": "CCN1C(=O)[C@@H]2[C@H]3C(=CC[C@@H]2C1=O)C1(OCCCO1)[C@H]1O[C@H]1[C@H]3O", "composite z-score": 0.286}, {"molecule": "CCCNC(=O)OC[C@H]1O[C@H](CCON=C(C)CCN2CCc3nc(CC)c(CC)cc3C2)C=C[C@@H]1Oc1ccc(OC)cc1", "composite z-score": 0.159}, {"molecule": "COc1cccc([C@H]2Oc3ccc(OC)cc3C(=NO[C@H](C)c3cn([C@H](CO)Cc4ccccc4)nn3)[C@@H]2O)c1", "composite z-score": -0.0537}, {"molecule": "Cc1ccc(S(=O)(=O)n2c3ccccc3c3nnc(C(=O)c4ccccc4)nc32)cc1", "composite z-score": 0.494}, {"molecule": "CCOC(=O)[C@H](Cc1ccccc1)NC(=O)CCC1CC(OC(=O)NCc2ccc3c(c2)OCO3)CC2(CCCC(COC(=O)NCCc3ccccc3OC)O2)O1", "note": "(stereo partly specified)", "composite z-score": 0.539}, {"molecule": "Cn1c(=O)n2n(c1=O)[C@H]1[C@H](O)[C@@H]3O[C@@H]3C(=O)[C@H]1CC2", "composite z-score": 0.531}, {"molecule": "C[C@@H]1CC[C@H]2C(=O)O[C@@H](Cc3ccccc3)CN2[C@H]1c1ccc(Br)cc1", "composite z-score": 0.389}, {"molecule": "CCOC(=O)[C@H](CC(C)C)NC(=O)CCC1CC(OC(=O)NCCc2ccc(F)cc2)CC2(CCCC(COC(=O)NCCc3ccc(Cl)cc3)O2)O1", "note": "(stereo partly specified)", "composite z-score": 0.517}, {"molecule": "CO[C@H]1COC(=O)[C@H](C)NC(=O)CC=C[C@@H](C)[C@H](OC)COC(=O)[C@@H](OCc2ccccc2)C=C[C@@H]1C", "composite z-score": 0.475}, {"molecule": "C#CCCCON=C1C[C@@H](O)[C@@H](O)[C@@H]2[C@@H]3C(=O)N(c4ccc(F)cc4F)C(=O)[C@@H]3CC[C@H]12", "composite z-score": 0.403}, {"molecule": "O=C1C[C@@H](O)[C@@H](O)[C@@H]2[C@@H]3C(=O)N(Cc4ccc5c(c4)OCO5)C(=O)[C@@H]3CC[C@H]12", "composite z-score": 0.368}]}]}
